Among the data in paper PMC7862700, “An all-to-all approach to the identification of sequence-specific readers for epigenetic DNA modifications on cytosine” are binding signal values, retold here.

Holding throughout (assay): DAPPL (digital affinity profiling via proximity ligation, sequencing); 10 mM Tris-HCl pH 7.5, 50 mM NaCl, 1 mM DTT, 4% glycerol, room temperature, 30 min; GST-TFs on glutathione beads, 16-mer random dsDNA library, 0.1% formaldehyde crosslink after washing; high values mean tight binding
One assay has as its target T1, FEV (Homo sapiens, UniProt Q99581 1-238).
T1 sequence: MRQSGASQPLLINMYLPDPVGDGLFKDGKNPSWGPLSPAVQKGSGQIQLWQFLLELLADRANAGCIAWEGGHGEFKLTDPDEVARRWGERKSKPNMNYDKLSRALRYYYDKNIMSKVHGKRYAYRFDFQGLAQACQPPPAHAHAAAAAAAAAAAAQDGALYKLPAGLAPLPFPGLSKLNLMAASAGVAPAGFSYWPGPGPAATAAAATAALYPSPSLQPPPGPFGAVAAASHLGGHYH
The conditions noted are these: protein: recombinant; tags: N-terminal GST; dsDNA, one strand shown. The method, boiled down: (§1)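 Binding signal is each hexamer's read frequency for a factor divided by its frequency in the tag-only sample. The factors were GST-fused human transcription factors from yeast, captured on glutathione beads, DNA-barcoded and pooled with that sample. Pools were incubated with 200 nmole of a random double-stranded 16-mer DNA library in Tris/NaCl/DTT/glycerol buffer at room temperature for 30 min, then washed, crosslinked with 0.1% formaldehyde, proximity-ligated with BsaI/T4 ligase (1 h, 37 °C), PCR-amplified and sequenced on an Illumina NextSeq500.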

The target in another assay is ETV5 (Homo sapiens, UniProt P41161 1-510). Conditions: protein: recombinant; tags: N-terminal GST; dsDNA, one strand shown. In a few lines: as §1
Chain of ETV5 (P41161 whole entry): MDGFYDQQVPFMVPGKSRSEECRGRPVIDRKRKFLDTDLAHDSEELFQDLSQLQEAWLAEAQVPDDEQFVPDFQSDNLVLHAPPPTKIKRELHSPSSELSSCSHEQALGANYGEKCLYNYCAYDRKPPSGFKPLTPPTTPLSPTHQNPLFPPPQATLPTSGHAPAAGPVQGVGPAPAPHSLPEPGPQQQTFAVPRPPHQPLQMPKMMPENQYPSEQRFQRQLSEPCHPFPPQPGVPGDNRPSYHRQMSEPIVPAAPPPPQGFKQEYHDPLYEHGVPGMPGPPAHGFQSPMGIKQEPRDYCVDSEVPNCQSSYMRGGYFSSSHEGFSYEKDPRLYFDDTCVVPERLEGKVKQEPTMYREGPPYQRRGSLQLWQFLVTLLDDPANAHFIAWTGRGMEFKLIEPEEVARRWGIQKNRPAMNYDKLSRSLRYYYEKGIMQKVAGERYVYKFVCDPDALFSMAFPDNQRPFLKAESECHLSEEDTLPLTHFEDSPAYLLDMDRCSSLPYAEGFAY
The target of the next assay is HSF1 (Homo sapiens, UniProt Q00613 1-529). The conditions noted are these: protein: recombinant; tags: N-terminal GST; chain copies: 3; dsDNA, one strand shown. The method, boiled down:
as §1

For a further assay, the target named is T2, SPIC (Homo sapiens, UniProt Q8N5J4 1-248).
T2 sequence: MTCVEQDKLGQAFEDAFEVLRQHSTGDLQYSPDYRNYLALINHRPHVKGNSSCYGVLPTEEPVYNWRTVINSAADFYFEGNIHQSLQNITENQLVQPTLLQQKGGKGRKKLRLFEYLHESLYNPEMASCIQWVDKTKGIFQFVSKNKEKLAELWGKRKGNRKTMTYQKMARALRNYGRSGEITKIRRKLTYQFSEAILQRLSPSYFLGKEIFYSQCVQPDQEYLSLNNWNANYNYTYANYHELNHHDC
Conditions: protein: recombinant; tags: N-terminal GST; dsDNA, one strand shown. In a few lines:
as §1

In another assay the target is ELF4 (Homo sapiens, UniProt Q99607 1-663). The conditions noted are these: protein: recombinant; tags: N-terminal GST; dsDNA, one strand shown. In a few lines: as §1
Chain of ELF4 (Q99607 whole entry): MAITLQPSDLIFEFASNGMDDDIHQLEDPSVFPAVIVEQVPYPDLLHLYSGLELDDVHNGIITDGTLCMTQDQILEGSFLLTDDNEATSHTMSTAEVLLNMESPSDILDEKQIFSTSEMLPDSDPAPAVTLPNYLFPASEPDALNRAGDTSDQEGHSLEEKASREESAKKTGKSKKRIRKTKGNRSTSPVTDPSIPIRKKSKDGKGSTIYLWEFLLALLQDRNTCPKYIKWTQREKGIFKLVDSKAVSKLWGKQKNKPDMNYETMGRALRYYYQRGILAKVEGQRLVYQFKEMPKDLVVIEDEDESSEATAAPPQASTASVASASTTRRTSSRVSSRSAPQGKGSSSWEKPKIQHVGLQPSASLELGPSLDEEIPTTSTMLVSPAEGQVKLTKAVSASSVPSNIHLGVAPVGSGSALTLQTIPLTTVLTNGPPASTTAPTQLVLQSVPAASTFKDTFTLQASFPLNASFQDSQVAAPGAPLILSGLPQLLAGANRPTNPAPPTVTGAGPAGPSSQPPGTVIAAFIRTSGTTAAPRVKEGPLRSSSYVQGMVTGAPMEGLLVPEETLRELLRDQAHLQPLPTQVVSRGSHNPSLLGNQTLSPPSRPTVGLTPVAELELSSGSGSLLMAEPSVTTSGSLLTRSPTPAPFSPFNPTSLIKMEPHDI
A further assay concerns the target T3, ELK4 (Homo sapiens, UniProt P28324-2 1-405).
T3 sequence: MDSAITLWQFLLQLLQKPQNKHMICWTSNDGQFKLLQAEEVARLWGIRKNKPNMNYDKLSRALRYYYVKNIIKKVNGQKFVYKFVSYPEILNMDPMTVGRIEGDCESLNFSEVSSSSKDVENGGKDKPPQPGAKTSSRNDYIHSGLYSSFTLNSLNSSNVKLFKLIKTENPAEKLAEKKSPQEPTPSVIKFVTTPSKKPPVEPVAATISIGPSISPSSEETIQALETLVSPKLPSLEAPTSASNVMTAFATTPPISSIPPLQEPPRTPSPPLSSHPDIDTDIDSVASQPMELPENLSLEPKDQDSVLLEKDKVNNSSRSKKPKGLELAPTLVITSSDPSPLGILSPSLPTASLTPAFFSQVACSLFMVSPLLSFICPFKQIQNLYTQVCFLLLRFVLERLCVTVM
Conditions: protein: recombinant; tags: N-terminal GST; dsDNA, one strand shown. In a few lines: as §1

In the next assay the target is T4, ETV2 (Homo sapiens, UniProt O00321 1-342).
T4 sequence: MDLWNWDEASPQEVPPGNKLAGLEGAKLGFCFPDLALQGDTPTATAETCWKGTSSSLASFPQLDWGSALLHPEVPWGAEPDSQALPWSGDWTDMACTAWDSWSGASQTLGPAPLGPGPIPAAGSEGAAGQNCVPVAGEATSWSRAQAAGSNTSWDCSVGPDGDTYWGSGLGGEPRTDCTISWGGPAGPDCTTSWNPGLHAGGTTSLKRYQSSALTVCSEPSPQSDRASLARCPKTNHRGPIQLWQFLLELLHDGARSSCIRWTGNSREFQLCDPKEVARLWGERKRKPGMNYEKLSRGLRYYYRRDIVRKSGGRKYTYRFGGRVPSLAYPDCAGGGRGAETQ
The conditions noted are these: protein: recombinant; tags: N-terminal GST; dsDNA, one strand shown. In a few lines: as §1

The target of a further assay is T5, ELF3 (Homo sapiens, UniProt P78545 1-371).
T5 sequence: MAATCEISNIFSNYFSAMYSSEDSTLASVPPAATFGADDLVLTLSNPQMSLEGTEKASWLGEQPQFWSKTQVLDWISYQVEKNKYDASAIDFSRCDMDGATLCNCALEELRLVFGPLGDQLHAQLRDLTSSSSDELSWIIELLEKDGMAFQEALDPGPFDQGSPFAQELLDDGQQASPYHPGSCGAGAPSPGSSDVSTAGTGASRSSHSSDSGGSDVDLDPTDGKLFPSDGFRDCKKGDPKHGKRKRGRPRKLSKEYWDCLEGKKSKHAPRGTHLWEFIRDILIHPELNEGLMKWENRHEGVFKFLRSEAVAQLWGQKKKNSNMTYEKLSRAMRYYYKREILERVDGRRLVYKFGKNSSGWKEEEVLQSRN
Conditions: protein: recombinant; tags: N-terminal GST; dsDNA, one strand shown. The method, boiled down:
as §1

For a further assay, the target named is CRX (Homo sapiens, UniProt O43186 1-299). The conditions noted are these: protein: recombinant; tags: N-terminal GST; dsDNA, one strand shown. The method, boiled down: as §1
Chain of CRX (O43186 whole entry): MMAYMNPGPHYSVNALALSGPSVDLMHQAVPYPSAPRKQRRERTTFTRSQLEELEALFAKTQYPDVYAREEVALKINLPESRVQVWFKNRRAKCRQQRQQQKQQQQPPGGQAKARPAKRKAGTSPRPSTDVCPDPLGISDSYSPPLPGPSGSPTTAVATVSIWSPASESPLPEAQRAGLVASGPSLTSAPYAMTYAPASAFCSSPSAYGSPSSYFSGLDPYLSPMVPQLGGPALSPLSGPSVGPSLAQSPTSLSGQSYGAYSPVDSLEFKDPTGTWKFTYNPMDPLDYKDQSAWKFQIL
The next assay addresses ETV1 (Homo sapiens, UniProt P50549 1-477). The conditions noted are these: protein: recombinant; tags: N-terminal GST; dsDNA, one strand shown. In a few lines: as §1
In another assay the target is T6, ERF (Homo sapiens, UniProt P50548 1-548).
T6 sequence: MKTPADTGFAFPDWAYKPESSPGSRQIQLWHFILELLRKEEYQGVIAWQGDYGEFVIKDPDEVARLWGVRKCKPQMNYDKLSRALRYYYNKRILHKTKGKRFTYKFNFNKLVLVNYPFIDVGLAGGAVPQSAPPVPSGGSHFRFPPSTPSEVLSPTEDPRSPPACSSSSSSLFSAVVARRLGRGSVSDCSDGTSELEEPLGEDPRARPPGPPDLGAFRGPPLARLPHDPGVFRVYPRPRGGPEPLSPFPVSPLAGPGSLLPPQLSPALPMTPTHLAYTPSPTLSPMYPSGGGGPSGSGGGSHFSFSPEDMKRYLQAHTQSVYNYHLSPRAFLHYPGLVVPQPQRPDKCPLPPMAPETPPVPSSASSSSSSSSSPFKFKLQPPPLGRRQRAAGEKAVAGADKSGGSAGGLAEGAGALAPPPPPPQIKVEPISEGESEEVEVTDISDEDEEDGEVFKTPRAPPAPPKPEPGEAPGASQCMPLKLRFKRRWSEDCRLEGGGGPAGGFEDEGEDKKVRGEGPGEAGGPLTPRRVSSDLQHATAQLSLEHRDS
The conditions noted are these: protein: recombinant; tags: N-terminal GST; dsDNA, one strand shown. In a few lines: as §1

For a further assay, the target named is T7, ETV3L (Homo sapiens, UniProt Q6ZN32 1-361).
T7 sequence: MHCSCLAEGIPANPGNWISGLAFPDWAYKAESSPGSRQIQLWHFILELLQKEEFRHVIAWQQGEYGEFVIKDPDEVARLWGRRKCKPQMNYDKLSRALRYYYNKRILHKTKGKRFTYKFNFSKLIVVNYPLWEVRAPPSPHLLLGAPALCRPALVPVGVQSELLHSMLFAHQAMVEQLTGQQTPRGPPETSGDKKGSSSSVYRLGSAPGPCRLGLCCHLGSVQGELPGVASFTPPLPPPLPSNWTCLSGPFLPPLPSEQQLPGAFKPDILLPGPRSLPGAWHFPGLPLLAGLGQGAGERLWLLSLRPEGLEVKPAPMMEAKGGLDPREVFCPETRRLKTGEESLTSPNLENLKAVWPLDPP
The conditions noted are these: protein: recombinant; tags: N-terminal GST; dsDNA, one strand shown. In a few lines: as §1

A further assay addresses T8, ETS2 (Homo sapiens, UniProt P15036 1-469).
T8 sequence: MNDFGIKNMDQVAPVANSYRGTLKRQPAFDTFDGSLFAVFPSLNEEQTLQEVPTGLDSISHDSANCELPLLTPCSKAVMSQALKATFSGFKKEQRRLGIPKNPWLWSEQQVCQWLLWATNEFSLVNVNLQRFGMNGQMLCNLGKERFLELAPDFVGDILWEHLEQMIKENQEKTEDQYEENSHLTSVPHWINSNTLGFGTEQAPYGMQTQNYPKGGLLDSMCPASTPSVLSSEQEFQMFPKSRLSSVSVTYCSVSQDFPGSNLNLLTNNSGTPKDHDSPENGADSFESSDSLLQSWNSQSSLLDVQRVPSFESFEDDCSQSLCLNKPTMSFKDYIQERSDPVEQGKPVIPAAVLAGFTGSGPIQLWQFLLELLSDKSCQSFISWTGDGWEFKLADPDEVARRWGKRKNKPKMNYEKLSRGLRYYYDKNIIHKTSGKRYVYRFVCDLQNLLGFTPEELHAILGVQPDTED
The conditions noted are these: protein: recombinant; tags: N-terminal GST; dsDNA, one strand shown. The method, boiled down:
as §1

Another assay addresses T9, SPDEF (Homo sapiens, UniProt O95238 1-335).
T9 sequence: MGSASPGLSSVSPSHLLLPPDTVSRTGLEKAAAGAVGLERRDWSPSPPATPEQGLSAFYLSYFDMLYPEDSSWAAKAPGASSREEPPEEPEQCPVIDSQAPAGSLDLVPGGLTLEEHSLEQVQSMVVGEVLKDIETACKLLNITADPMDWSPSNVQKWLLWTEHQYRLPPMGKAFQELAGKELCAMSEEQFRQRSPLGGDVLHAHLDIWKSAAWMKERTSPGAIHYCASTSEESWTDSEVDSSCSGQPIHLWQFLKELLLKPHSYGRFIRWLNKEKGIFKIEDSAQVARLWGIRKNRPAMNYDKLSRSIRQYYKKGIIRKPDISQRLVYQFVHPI
The conditions noted are these: protein: recombinant; tags: N-terminal GST; dsDNA, one strand shown. In a few lines:
as §1

For the next assay, the target named is T10, ETV7 (Homo sapiens, UniProt Q9Y603 1-341).
T10 sequence: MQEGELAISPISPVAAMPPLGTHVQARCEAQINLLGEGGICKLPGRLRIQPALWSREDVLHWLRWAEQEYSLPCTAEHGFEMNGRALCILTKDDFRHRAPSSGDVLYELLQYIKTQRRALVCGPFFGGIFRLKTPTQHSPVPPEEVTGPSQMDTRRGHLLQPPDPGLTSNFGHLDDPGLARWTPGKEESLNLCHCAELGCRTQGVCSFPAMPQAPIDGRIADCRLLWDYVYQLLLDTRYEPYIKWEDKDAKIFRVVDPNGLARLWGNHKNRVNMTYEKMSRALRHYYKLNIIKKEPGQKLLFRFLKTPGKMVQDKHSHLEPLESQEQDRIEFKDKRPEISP
The conditions noted are these: protein: recombinant; tags: N-terminal GST; dsDNA, one strand shown. In a few lines: as §1

The target in a further assay is T11, ELF5 (Homo sapiens, UniProt Q9UKW6-2 1-255).
T11 sequence: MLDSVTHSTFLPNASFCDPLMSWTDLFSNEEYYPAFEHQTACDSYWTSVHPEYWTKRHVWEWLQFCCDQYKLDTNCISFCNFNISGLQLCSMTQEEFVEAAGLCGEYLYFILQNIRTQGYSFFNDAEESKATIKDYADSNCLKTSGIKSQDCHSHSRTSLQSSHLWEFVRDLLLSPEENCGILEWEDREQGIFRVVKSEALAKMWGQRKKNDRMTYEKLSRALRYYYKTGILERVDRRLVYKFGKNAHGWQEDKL
The conditions noted are these: protein: recombinant; tags: N-terminal GST; dsDNA, one strand shown. The method, boiled down:
as §1

The next assay deals with T12, ETV3 (Homo sapiens, UniProt P41162-2 1-143).
T12 sequence: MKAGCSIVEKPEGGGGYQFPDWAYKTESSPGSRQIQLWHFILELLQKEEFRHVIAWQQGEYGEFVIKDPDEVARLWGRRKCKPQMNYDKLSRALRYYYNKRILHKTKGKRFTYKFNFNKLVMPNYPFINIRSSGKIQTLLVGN
The conditions noted are these: protein: recombinant; tags: N-terminal GST; dsDNA, one strand shown. The method, boiled down:
as §1

The target in the next assay is ETV6 (Homo sapiens, UniProt P41212 1-452). The conditions noted are these: protein: recombinant; tags: N-terminal GST; dsDNA, one strand shown. In a few lines: as §1
Chain of ETV6 (P41212 whole entry): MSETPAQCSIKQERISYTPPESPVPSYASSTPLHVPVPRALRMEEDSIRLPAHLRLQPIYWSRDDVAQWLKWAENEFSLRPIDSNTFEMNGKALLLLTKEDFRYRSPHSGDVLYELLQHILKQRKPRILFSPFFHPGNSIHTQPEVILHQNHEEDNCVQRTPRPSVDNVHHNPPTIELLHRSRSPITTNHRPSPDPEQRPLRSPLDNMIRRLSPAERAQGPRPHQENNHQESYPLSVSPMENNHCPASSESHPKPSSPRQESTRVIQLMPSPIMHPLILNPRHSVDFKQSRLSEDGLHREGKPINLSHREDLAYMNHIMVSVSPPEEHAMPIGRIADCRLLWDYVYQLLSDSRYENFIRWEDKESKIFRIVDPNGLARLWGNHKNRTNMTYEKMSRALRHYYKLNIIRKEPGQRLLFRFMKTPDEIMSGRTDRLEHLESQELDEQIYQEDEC

Chain of HSF1 (Q00613 whole entry): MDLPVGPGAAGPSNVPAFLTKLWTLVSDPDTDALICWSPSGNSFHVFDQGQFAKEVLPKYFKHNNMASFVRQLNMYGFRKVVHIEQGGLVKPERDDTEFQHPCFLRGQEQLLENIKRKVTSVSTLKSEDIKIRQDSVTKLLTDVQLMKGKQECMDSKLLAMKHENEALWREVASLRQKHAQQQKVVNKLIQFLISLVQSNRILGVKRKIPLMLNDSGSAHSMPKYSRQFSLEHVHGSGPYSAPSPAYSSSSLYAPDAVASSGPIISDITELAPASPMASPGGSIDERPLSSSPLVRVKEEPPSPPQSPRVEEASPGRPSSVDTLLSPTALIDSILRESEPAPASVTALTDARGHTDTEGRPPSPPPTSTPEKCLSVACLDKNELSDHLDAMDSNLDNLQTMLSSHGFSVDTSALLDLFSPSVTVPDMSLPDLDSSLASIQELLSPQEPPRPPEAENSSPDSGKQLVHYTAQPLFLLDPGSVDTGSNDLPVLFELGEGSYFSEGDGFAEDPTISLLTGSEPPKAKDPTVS
Chain of ETV1 (P50549 whole entry): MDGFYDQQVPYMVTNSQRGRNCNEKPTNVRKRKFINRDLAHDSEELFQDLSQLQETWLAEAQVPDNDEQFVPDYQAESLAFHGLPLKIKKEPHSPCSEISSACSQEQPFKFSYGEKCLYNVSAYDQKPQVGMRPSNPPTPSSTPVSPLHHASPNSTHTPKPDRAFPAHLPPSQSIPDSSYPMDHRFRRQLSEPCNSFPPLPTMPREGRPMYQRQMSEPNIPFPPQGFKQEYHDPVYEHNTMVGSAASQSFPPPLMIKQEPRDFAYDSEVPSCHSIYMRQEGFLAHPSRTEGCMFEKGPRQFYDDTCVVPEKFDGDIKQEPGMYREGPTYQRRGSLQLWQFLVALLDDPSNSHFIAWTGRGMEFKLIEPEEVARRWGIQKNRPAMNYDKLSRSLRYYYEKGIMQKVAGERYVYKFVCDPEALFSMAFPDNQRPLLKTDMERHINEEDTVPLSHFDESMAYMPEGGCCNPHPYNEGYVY

In the case of CTTCAA, the binding signal with FEV is 1.33 fold enrichment (6-mer frequency, TF over GST control); with ETV5 it was 1.28 fold enrichment (6-mer frequency, TF over GST control); with HSF1, 1.38 fold enrichment (6-mer frequency, TF over GST control); with SPIC, 1.32 fold enrichment (6-mer frequency, TF over GST control); with ELF4, 1.29 fold enrichment (6-mer frequency, TF over GST control); with ELK4 it was 1.52 fold enrichment (6-mer frequency, TF over GST control). Moreover, the binding signal in the assay with ETV2 is 1.46 fold enrichment (6-mer frequency, TF over GST control); in the assay with ELF3 it was 1.37 fold enrichment (6-mer frequency, TF over GST control); with CRX, 1.22 fold enrichment (6-mer frequency, TF over GST control); in the assay with ETV1, 1.36 fold enrichment (6-mer frequency, TF over GST control); with ERF it was 1.41 fold enrichment (6-mer frequency, TF over GST control); with ETV3L it was 1.3 fold enrichment (6-mer frequency, TF over GST control). Further, the binding signal is 1.25 fold enrichment (6-mer frequency, TF over GST control) with ETS2; 1.34 fold enrichment (6-mer frequency, TF over GST control) in the assay with SPDEF; 1.27 fold enrichment (6-mer frequency, TF over GST control) in the assay with ETV7; 1.32 fold enrichment (6-mer frequency, TF over GST control) with ELF5; 1.29 fold enrichment (6-mer frequency, TF over GST control) with ETV3; 1.39 fold enrichment (6-mer frequency, TF over GST control) with ETV6.
